Reference: PubChem BioAssay (NCATS)
Records with an inconclusive call do not appear. Unless noted, calls follow the shape of the dose curve; as a rule, active = well fitted curve in either direction with a large enough effect (not every such curve was filed as active); inconclusive = small, poorly fitted or top-dose-only effect, or another doubt; inactive = flat fitted curve, though single readings scatter.

Assays:
[1] = NFAT Signaling Pathway (AID 444); details: Jurkat NFAT-bla M1, carbachol, beta-lactamase ratio, 5 h; at 17.2 µM (top of the series) unless noted;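 also: carbachol stimulus at about its EC50 of 1 µM final; % is scaled to controls: 0 for no effect and ±100 for the full control effect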
How it was run: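 Read-out: CCF4 FRET ratio (460 nm/530 nm) after 1 h RT dye loading, used for %activity and AC50 from titration series. Cells: Jurkat NFAT-β-lactamase/M1 line, treated with compound plus 1 uM carbachol for 5 h, 37 °C.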

[2] = Stat Signaling Pathway (AID 446); details: ME-180 (cervical carcinoma) SIE beta-lactamase reporter, IL-6 stimulated, 5 h; at 17.2 µM (top of the series) unless noted;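 also: ME-180 cervical cancer cells given 40 pM IL-6 alongside compound; SIE-controlled beta-lactamase reporter measured as 460/530 nm FRET emission ratio; % is scaled to controls: 0 for no effect and ±100 for the full control effect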
How it was run: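 Normalization used AC90 stimulation (300 pM IL-6) and AC90 inhibition (125 nM pan-JAK inhibitor at 40 pM IL-6). The underlying signal is SIE-driven beta-lactamase in ME-180 cells after 5 h IL-6 exposure with compound.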

[3] = target: Glucocorticoid receptor (Homo sapiens) (UniProt P04150); assay: GR-GFP Redistribution (AID 450;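 active = compounds whose dose series gives a full or clear partial fitted curve of increased nuclear translocation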; also: potency is read from the fitted curve at half-maximal effect)
Chain of Glucocorticoid receptor (Homo sapiens) (P04150 whole entry, looked up): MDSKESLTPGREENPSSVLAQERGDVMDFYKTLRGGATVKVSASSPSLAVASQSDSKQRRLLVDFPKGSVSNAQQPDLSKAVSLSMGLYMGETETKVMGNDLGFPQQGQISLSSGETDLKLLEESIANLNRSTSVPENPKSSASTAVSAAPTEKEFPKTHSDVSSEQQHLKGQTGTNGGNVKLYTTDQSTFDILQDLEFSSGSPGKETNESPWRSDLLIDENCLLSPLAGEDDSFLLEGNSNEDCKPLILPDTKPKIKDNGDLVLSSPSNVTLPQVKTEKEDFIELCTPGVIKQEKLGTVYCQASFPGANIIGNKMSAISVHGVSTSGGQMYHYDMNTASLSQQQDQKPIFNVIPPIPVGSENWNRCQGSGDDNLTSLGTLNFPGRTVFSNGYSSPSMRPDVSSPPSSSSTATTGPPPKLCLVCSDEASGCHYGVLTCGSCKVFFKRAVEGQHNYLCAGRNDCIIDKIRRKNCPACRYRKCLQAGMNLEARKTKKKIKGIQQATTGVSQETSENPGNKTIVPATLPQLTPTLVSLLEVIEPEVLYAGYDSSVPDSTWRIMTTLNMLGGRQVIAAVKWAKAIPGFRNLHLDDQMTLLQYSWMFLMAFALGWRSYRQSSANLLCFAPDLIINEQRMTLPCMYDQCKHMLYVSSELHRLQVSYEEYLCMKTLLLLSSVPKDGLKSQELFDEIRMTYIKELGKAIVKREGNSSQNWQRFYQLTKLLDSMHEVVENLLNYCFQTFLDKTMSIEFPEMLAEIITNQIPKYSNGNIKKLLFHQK

CCC1(C)Cc2c(C#N)c(N)sc(=S)c2CO1 (stereo not drawn)
inactive: activity change, negative = inhibition [1] -12.1% | activity, negative = inhibition [2] -10.3% | Potency [3] > 20.6 µM
